45 sequences from the supplement of paper PMC11417369 can be followed below.

Whole data set: some 25,000 sequences, median “ln(normalized median fluorescence intensity)” near 9.3, cut for the highest 2% near 10. The full list was thinned out, with the highest values kept by preference.

The test has as its system PF3D7_0420300 AP2 domain 1 (GST-tagged). Briefly: gcPBM binding intensity (ln(normalized median fluorescence intensity)); higher = stronger DNA binding. The essentials:
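DNA-binding domains from P. falciparum, fused to GST and produced in E. coli, were put on an Agilent 4 × 180k double-stranded probe array for 1 h in 1× PBS holding 1% milk, 0.2 mg/ml BSA, 0.5% salmon testes DNA and 0.03% Triton X-100. Probes were primer-extended, 36 bp long and drawn from intergenic genomic regions, with negative controls included. After Alexa488 anti-GST antibody detection and a 488 nm scan, binding intensity was set as the highest Masliner-normalised natural-log median intensity across replicate spots of either probe orientation.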
Take “AAATAAATAATATGTAAACACACAAAAAATAAAAAT [CACACA_site8307]”: the “gcPBM binding intensity (ln)” value worked out at 9.72.

As for “AAAATACATGGACACACACACACACCGATATATATA [CACACA_site5885]”, the “gcPBM binding intensity (ln)” value was determined as 10.3.

For the sequence “AAAAAAAAAAAAAACACACACACACCCATAAATATA [CACACA_site151]”, the “gcPBM binding intensity (ln)” value came to 9.88.

For “CTTTTTTTTTTGTATTGTACTTTATTTTTACATCGT [XGTACX_site2918]”, the “gcPBM binding intensity (ln)” value was 9.65.

For the sequence “TATACTCAGAAACACACACACACACCCAAAAAAAAA [CACACA_site4434]”, the “gcPBM binding intensity (ln)” value was 9.97.

For “AAAATAAAATAAAATACACACATACATACATACAAA [CACACA_site5366]”, the “gcPBM binding intensity (ln)” value worked out at 9.95.

As to “AAAAAAAAAAAAAAAAGTACGTATCAAAGCATCAAA [XGTACX_site880]”, the “gcPBM binding intensity (ln)” value turned out to be 9.42.

On to “ATTCATTCATATGTTACACACACACCCACCCATAAA [CACACA_site9066]”, for which the “gcPBM binding intensity (ln)” value came to 10.2.

Consider “ATGTGATGTTATATATGTACTTATTTTTTAATAAGG [XGTACX_site1786]”, for which the “gcPBM binding intensity (ln)” value was found to be 9.25.

Consider “AGTGTATTAAATTTTGAACACACAAAATAAAACATA [CACACA_site8483]”, for which the “gcPBM binding intensity (ln)” value was found to be 9.43.

Consider “AAGAATTATATTAATAGTACATATATATTAATTTAT [XGTACX_site5713]”, for which the “gcPBM binding intensity (ln)” value was 9.08.

Turning to “TAGTGTATGATAATATGTACATACATTTATATAATA [XGTACX_site6330]”, the “gcPBM binding intensity (ln)” value was found to be 9.11.

Regarding “ATTTATTTATATAATACACACAAATATCTTAATGAA [CACACA_site6064]”, the “gcPBM binding intensity (ln)” value worked out at 9.39.

For “TTTTATGATAATTTTGCACACACTTAGGAAAAATTA [CACACA_site1556]”, the “gcPBM binding intensity (ln)” value was 9.31.

Consider “TATGTACAAATATGTACACACACACCGATATATATA [CACACA_site4487]”, for which the “gcPBM binding intensity (ln)” value was 9.96.

Regarding “CAAAAGAAGGTAAACACACACACACCCATACAAAAA [CACACA_site3765]”, the “gcPBM binding intensity (ln)” value was 10.1.

“AAAACACGCGGACACACACACACACGCCCACATATA [CACACA_site7105]”: the “gcPBM binding intensity (ln)” value is 10.4.

Regarding “TGTGTCAAGTTTAATAAACGCATATAATATATATGA [CACACA_negctrl_site607]”, the “gcPBM binding intensity (ln)” value was determined as 8.93.

As to “TACACCCACCAACACACACACACACTAATAAAAAAA [CACACA_site8060]”, the “gcPBM binding intensity (ln)” value was found to be 10.1.

“AAAAAAAAAAAACACACACACACACCCACAAAATAT [CACACA_site1447]”: the “gcPBM binding intensity (ln)” value worked out at 10.2.

As to “TTTTTAAAAAAAAATAGAGAGTCAAAGTATGTGGCG [CACACA_negctrl_site194]”, the “gcPBM binding intensity (ln)” value stood at 9.32.

As to “ATAAATTCATTATATTGTACAAACAAATGAAAAAAA [XGTACX_site8304]”, the “gcPBM binding intensity (ln)” value amounted to 9.09.

In the case of “TATATTATTTATTAGACACACATTATTAAAATATTT [CACACA_site4737]”, the “gcPBM binding intensity (ln)” value turned out to be 9.19.

For the sequence “CTTTGCCTTAAAAAGGAACACACATGCTTTTTTTAG [CACACA_site8219]”, the “gcPBM binding intensity (ln)” value was found to be 9.22.

On to “ATTTATGTTATATATACACACACAAAAGAAAAAAAA [CACACA_site8977]”, for which the “gcPBM binding intensity (ln)” value was 9.82.

On to “AACACGCACAGACACACACACAAAAATGATTAAAAA [CACACA_site7195]”, for which the “gcPBM binding intensity (ln)” value was found to be 9.67.

Consider “TATATATACACACACACATGCATGCCGATATATATA [TGCATGCA_site29]”, for which the “gcPBM binding intensity (ln)” value was 10.2.

Consider “ATATTAAAAATATATACACACATATATATAAATATA [CACACA_site2257]”, for which the “gcPBM binding intensity (ln)” value turned out to be 9.37.

With “TTTCATTTCACAGACACACACACACCCTATATTTCC [CACACA_site3906]”, the “gcPBM binding intensity (ln)” value was found to be 10.2.

“AAAAAAAACAGACACACACACATAAATATAAATAAA [CACACA_site6214]”: the “gcPBM binding intensity (ln)” value came out at 9.96.

Turning to “AATAAAAACAAACAAAAAAACAAATAAATAAATAAA [CACACA_negctrl_site483]”, the “gcPBM binding intensity (ln)” value stood at 9.65.

For “TAAACACCCATATAAACACACATACATACATACATA [CACACA_site5383]”, the “gcPBM binding intensity (ln)” value was 9.7.

In the case of “AAAAAAAAAAAACACACACACACATACCCATACATA [CACACA_site5575]”, the “gcPBM binding intensity (ln)” value was 10.1.

Take “CACACGCACAGACACACACACACACGGATATAAATA [CACACA_site6301]”: the “gcPBM binding intensity (ln)” value worked out at 10.2.

Regarding “AACATATATATATATACATGCATATGAACAACGAAT [TGCATGCA_site93]”, the “gcPBM binding intensity (ln)” value amounted to 9.62.

As for “AAATAATTTGTTGACACACACACACCCATACAGATA [CACACA_site5291]”, the “gcPBM binding intensity (ln)” value amounted to 10.1.

Regarding “AAATTTGGCAAACACACACACACACCCACAGAGACA [CACACA_site4490]”, the “gcPBM binding intensity (ln)” value is 10.3.

With “CATATATACACATACACACACACACGGACACGCACA [CACACA_site6910]”, the “gcPBM binding intensity (ln)” value is 10.2.

For “AGTATACATATATATACACACACACCGATATATATA [CACACA_site8357]”, the “gcPBM binding intensity (ln)” value was 10.1.

As to “TATACACGCGGACACACACACACACGCAAAAAAAAA [CACACA_site6377]”, the “gcPBM binding intensity (ln)” value was found to be 10.1.

With “CATACATACATACATACACACATACAGATATATATA [CACACA_site4890]”, the “gcPBM binding intensity (ln)” value amounted to 9.84.

Regarding “AAAAAAAAAAAAAAAACACACATACACCCAGACACA [CACACA_site5807]”, the “gcPBM binding intensity (ln)” value amounted to 9.6.

Turning to “AAAAAAAAAAAAAAAACACACAGAACAATATATAAA [CACACA_site4698]”, the “gcPBM binding intensity (ln)” value is 9.76.

Regarding “ATACATATATATAGGTGTACATATAATATATATATA [XGTACX_site2228]”, the “gcPBM binding intensity (ln)” value was found to be 9.35.

Consider “TAAATATTATATTTATGTACATAAGTTTTTTTTAAT [XGTACX_site3559]”, for which the “gcPBM binding intensity (ln)” value came to 9.08.
